Assay [1] deals with Thyrotropin-releasing hormone receptor (Homo sapiens) (UniProt P34981). The experiment in a line: qHTS assay to identify small molecule agonists of the thyrotropin-releasing hormone receptor (TRHR) signaling pathway (AID 1346891; calls by dose curve;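 also: HEK293 cells expressing TRHR with calcium dye readout; series mostly up to about 58 µM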). An outline of the steps:
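Compounds were tested as agonists at 15 concentrations, in triplicate, on TRHR-Hek293 cells; calcium-sensitive dye fluorescence was recorded for 3 min following addition.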
(Quantitative high-throughput screening tests each substance at several concentrations.)

A short description of assay [2]: Human pregnane X receptor (PXR) small molecule agonists, qHTS cell viability counter screen (AID 1346977). Also: nearly all actives have a fitted effect of over 50% in size. An outline of the steps:
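Viability counter screen: CellTiter-Fluor signal in PXR-Luc HepG2 cells, 24hr compound exposure, 37C, 5% CO2.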

Assay [3] is described as follows: Caspase-3/7 induction in CHO-K1 cells by small molecules, qHTS cell viability counter screen (AID 1346979). Also: nearly all actives have a fitted effect of over 35% in size. An outline of the steps:
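Viability readout by fluorescence (CellTiter-Fluor) on wild-type CHO-K1 cells exposed for 16hr at 37C and 5% CO2 to compounds delivered in DMSO; reagent incubated 1hr before reading.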

Assay [4] is described as follows: Caspase-3/7 induction in CHO-K1 cells by small molecules, qHTS assay (AID 1346980). Also: nearly all actives have a fitted effect of over 15% in size. An outline of the steps:
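Luminescent Caspase-Glo 3/7 read (30min, room temperature) quantified apoptosis induction. Cells were wild-type CHO-K1, treated with compound for 17hr at 37 C and 5% CO2.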

Assay [5] in a line: Caspase-3/7 induction in HepG2 cells by small molecules, qHTS cell viability counter screen (AID 1346981). Also: series mostly up to about 92 µM; nearly all actives have a fitted effect of over 30% in size. An outline of the steps: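 Wild-type HepG2 cells, 2,000/well, settled 5 hr at 37 C, 5% CO2 before compound addition. Viability read by CellTiter-Fluor fluorescence, reagent added after 16 hr compound exposure, then 1 hr at 37C, in the same wells as the caspase read.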
The target in assay [6] is Nuclear receptor subfamily 1 group I member 2 (Homo sapiens) (UniProt O75469). Description: Human pregnane X receptor (PXR) small molecule agonists, qHTS assay (AID 1346982). Also: nearly all actives have a fitted effect of over 35% in size. Also: potency is read from the fitted curve at half-maximal effect. An outline of the steps:
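PXR-Luc HepG2 reporter cells (CYP3A4-driven luciferase) in 5% charcoal-stripped FBS medium, plated 5 h before compound addition, then treated 24 h at 37C. Luciferase read by ONE-Glo luminescence after 30 min at room temperature.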

The target in assay [7] is Cytochrome P450 2D6 (Homo sapiens) (UniProt P10635). Description: Cytochrome P450 Family 2 Subfamily D Member 6 (CYP2D6) small molecule antagonists: luciferase reporter qHTS assay (AID 1671196). Also: nearly all actives have a fitted effect of over 50% in size. Also: potency is read from the fitted curve at half-maximal effect. An outline of the steps:
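Cell-free P450-Glo system: CYP2D6 with proluciferin substrate was pre-incubated with compound for 10 min, then reacted with NADPH regeneration for 1 h at room temperature. Luciferin product was detected after 20 min, and data were reported as relative luminescence units.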

Assay [8] addresses Cytochrome P450 2C19 (Homo sapiens) (UniProt P33261). Description: Cytochrome P450 Family 2 Subfamily C Member 19 (CYP2C19) small molecule antagonists: luciferase reporter qHTS assay (AID 1671197). Also: nearly all actives have a fitted effect of over 65% in size. Also: potency is read from the fitted curve at half-maximal effect. An outline of the steps:
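First, compounds are pinned into enzyme-substrate mix and held 10 min at room temperature. Second, NADPH regeneration solution is added and plates incubate 1 h at 37C. Third, detection reagent is added and luminescence read after 20 min.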
For orientation: In a reporter assay the amount or activity of a reporter protein is the signal.

Assay [9] has as its target Cytochrome P450 2C9 (Homo sapiens) (UniProt P11712). The experiment in a line: Cytochrome P450 Family 2 Subfamily C Member 9 (CYP2C9) small molecule antagonists: luciferase reporter qHTS assay (AID 1671198). Also: nearly all actives have a fitted effect of over 50% in size. Also: potency is read from the fitted curve at half-maximal effect. An outline of the steps:
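Enzyme-substrate mix preincubated with compound 10 min at room temperature; reaction started with NADPH regeneration solution, 1 h 37C. Luminescent luciferin product read after 20 min detection reagent.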

Assay [10] concerns the target Cytochrome P450 1A2 (Homo sapiens) (UniProt P05177). Description: Cytochrome P450 Family 1 Subfamily A Member 2 (CYP1A2) small molecule antagonists: luciferase reporter qHTS assay (AID 1671199). Also: nearly all actives have a fitted effect of over 50% in size. Also: potency is read from the fitted curve at half-maximal effect. An outline of the steps:
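P450-Glo CYP1A2 enzyme–proluciferin substrate mix with compound 10 min at room temperature, then NADPH regeneration 1 h at room temperature. Luciferin detection reagent added, luminescence read after 20 min; furafylline positive control.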

In assay [11] the target is Voltage-gated inwardly rectifying potassium channel KCNH2 (Homo sapiens) (UniProt Q12809). The experiment in a line: Human Ether-a-go-go-Related Gene (hERG) channel small molecule antagonists: fluorescence cell-based qHTS assay (AID 1671200). An outline of the steps: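 Thallium served as the potassium surrogate; its influx into dye-loaded U2OS cells carrying the channel was measured by fluorescence over 2 min.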
Chain of Voltage-gated inwardly rectifying potassium channel KCNH2 (Homo sapiens) (Q12809 whole entry, looked up): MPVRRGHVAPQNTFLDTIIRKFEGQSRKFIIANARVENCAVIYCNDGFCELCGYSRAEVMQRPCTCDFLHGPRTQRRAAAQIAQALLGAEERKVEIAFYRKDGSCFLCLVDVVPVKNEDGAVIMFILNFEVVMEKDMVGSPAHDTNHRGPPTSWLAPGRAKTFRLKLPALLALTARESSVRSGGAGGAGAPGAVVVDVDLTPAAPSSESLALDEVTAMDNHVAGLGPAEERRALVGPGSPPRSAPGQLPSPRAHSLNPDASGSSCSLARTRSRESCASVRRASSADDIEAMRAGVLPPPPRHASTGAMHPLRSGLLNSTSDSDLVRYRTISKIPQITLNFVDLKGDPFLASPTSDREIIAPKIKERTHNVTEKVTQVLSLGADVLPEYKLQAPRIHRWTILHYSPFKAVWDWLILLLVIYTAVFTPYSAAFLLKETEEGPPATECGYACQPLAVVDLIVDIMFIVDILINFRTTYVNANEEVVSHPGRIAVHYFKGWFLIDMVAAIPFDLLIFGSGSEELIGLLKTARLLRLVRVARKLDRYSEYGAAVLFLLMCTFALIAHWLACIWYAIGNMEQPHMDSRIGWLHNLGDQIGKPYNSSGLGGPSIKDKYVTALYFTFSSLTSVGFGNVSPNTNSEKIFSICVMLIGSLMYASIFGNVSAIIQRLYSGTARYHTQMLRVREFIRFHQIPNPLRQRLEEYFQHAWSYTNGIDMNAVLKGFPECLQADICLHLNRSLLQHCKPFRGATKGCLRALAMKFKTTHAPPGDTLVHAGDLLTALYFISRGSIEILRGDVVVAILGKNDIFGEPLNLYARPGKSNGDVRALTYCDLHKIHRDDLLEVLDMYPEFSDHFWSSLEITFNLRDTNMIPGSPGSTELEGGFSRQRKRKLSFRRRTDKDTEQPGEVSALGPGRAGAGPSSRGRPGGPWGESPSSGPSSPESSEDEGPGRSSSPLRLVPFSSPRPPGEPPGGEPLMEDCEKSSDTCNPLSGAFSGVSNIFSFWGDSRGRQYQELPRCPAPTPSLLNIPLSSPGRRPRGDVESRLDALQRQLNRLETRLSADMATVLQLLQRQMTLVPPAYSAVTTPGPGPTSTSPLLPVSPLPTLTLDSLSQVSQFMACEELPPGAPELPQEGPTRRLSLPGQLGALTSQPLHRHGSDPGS
(In general: The hERG channel carries a current that helps repolarise heart muscle cells.)

The target of assay [12] is Cytochrome P450 3A4 (Homo sapiens) (UniProt P08684). The experiment in a line: Cytochrome P450 Family 3 Subfamily A Member 4 (CYP3A4) small molecule antagonists: luciferase reporter qHTS assay (AID 1671201). Also: nearly all actives have a fitted effect of over 50% in size. Also: potency is read from the fitted curve at half-maximal effect. An outline of the steps:
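Relative luminescence units after 20 min with luciferin detection reagent served as read-out. Beforehand, CYP3A4 turned over a proluciferin substrate for 1 h at room temperature with NADPH regeneration, following 10 min compound preincubation.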

A short description of assay [13]: Caspase-3/7 induction in HepG2 cells by small molecules, qHTS assay (AID 1346978). Also: nearly all actives have a fitted effect of over 15% in size. An outline of the steps:
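Caspase-3/7 induction was measured by Caspase-Glo 3/7 luminescence (30 min, room temperature) after a 17 hr compound exposure of wild-type HepG2 cells seeded at 2,000 per well and pre-incubated 5 hr.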

Assay [14] has as its target Nuclear receptor subfamily 1 group I member 2 (Rattus norvegicus) (UniProt Q9R1A7). Description: Rat pregnane X receptor (rPXR) activation by small molecules, qHTS assay (AID 1346983). Also: nearly all actives have a fitted effect of over 20% in size. As to conditions: rPXR luciferase reporter cells, One-Glo luminescence, 24 h; active compounds read high. An outline of the steps: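 Luminescent readout (One-Glo luciferase, 30 min room temperature) followed 24 hr compound treatment at 37 C of rPXR cells plated 2,000 per well and preincubated 5hr; qHTS format with compounds delivered in DMSO.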

In assay [15] the target is Nuclear receptor subfamily 1 group I member 2 (Homo sapiens) (UniProt O75469). Description: Human pregnane X receptor (PXR) activation by small molecules, qHTS assay (AID 1346985). Also: nearly all actives have a fitted effect of over 40% in size. An outline of the steps: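 DPX-2 cells (HepG2 co-transfected with a PXR response element and a CYP3A4-promoter luciferase construct) were seeded at 2,000 per well, rested 5 hr at 37C, then exposed to DMSO-dissolved compounds for 24 hr. Activation was read as luciferase luminescence.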
Chain of Nuclear receptor subfamily 1 group I member 2 (Homo sapiens) (O75469 whole entry, looked up): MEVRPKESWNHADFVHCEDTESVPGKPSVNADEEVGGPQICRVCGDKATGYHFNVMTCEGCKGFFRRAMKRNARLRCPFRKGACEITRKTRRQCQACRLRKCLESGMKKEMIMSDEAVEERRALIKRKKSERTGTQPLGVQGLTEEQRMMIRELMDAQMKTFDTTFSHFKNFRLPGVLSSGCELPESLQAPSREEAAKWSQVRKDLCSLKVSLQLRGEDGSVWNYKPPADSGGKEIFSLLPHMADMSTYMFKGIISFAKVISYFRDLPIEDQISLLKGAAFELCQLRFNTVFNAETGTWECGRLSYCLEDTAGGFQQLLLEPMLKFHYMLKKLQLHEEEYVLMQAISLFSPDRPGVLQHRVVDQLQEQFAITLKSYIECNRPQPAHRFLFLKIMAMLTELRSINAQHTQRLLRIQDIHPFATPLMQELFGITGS

Assay [16] has the same target. Description: CYP3A4 induction through human pregnane X receptor (PXR) by small molecules, qHTS assay (AID 1346984). Also: nearly all actives have a fitted effect of over 40% in size. An outline of the steps: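 DPX-2 HepG2 cells carrying a PXR response element and CYP3A4-promoter luciferase construct, treated with compounds 24 hr at 37C. Then P450-Glo CYP3A4 Luciferin-IPA substrate (3uM final) for 3 hr at 37C, One-Glo added, luminescence read.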

Values without a mark were called inactive. Results filed as inconclusive are left out. Activity calls are given as the source filed them. Unless noted, calls follow the shape of the dose curve; as a rule, active = well fitted curve in the direction sought with a large enough effect in the repeat runs; inconclusive = weak or mixed curves; inactive = no such curve, though single readings can be large; an effect the other way counts as inactive or inconclusive.
% is scaled to controls: 0 for no effect and ±100 for the full control effect.

Chain of Cytochrome P450 2D6 (Homo sapiens) (P10635 whole entry, looked up): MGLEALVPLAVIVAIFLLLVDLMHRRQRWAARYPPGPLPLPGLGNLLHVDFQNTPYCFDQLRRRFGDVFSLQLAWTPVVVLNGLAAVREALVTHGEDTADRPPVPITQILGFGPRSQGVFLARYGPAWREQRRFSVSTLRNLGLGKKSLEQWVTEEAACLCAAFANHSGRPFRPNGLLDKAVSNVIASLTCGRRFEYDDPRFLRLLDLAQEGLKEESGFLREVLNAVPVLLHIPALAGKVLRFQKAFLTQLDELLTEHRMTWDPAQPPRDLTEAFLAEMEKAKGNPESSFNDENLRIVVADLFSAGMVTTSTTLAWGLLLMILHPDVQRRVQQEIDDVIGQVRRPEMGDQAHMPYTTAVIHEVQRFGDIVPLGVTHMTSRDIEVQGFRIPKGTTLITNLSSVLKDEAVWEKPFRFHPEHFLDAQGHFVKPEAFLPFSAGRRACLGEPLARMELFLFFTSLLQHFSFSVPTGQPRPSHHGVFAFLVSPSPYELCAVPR
Chain of Thyrotropin-releasing hormone receptor (Homo sapiens) (P34981 whole entry, looked up): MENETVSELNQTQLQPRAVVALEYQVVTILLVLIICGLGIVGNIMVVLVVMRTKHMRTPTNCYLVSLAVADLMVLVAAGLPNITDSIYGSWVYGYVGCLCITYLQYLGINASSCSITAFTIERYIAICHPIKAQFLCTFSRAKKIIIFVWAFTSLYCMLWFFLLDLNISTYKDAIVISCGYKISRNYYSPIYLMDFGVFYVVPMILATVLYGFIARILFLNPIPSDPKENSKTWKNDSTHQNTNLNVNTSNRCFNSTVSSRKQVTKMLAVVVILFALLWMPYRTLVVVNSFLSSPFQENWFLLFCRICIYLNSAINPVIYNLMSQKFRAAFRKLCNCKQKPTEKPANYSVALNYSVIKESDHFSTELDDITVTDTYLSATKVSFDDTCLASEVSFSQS
Chain of Cytochrome P450 2C9 (Homo sapiens) (P11712 whole entry, looked up): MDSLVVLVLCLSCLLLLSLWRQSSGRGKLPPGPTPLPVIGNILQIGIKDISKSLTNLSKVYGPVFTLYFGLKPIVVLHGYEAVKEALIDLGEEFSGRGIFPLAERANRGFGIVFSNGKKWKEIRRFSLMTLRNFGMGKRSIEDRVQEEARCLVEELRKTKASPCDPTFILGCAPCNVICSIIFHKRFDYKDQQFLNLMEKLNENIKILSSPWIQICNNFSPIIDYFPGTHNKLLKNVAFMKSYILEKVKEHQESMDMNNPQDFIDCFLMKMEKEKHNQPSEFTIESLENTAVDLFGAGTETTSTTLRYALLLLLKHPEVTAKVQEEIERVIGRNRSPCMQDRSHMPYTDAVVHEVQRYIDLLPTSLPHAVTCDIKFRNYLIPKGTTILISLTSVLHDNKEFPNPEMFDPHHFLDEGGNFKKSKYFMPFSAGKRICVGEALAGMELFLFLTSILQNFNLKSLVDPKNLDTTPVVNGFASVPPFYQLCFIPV
Chain of Cytochrome P450 2C19 (Homo sapiens) (P33261 whole entry, looked up): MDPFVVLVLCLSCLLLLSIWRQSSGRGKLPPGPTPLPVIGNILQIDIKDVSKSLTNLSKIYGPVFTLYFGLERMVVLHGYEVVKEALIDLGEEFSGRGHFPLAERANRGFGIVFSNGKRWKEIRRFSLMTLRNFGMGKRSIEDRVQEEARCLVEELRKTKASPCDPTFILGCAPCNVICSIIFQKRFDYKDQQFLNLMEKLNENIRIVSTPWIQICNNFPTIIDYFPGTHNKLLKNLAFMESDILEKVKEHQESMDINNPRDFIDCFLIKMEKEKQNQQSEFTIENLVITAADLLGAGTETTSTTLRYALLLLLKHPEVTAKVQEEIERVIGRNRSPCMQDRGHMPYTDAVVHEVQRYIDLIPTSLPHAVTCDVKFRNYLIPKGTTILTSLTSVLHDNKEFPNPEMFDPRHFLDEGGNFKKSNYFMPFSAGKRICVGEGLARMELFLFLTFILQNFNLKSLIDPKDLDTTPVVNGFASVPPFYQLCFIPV
Chain of Cytochrome P450 3A4 (Homo sapiens) (P08684 whole entry, looked up): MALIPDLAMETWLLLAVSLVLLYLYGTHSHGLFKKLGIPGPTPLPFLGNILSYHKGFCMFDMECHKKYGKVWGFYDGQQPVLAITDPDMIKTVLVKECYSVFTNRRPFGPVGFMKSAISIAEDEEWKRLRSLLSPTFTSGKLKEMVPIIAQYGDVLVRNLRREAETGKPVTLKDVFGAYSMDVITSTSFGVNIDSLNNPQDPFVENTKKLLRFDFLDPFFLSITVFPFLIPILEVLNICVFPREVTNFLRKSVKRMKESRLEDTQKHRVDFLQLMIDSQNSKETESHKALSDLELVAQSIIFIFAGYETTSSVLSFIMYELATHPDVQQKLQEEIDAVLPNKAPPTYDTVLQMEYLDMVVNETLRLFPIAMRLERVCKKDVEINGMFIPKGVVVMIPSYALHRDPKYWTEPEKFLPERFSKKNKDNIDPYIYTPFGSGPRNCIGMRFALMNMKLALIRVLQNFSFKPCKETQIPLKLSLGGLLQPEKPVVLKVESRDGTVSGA
Chain of Nuclear receptor subfamily 1 group I member 2 (Rattus norvegicus) (Q9R1A7 whole entry, looked up): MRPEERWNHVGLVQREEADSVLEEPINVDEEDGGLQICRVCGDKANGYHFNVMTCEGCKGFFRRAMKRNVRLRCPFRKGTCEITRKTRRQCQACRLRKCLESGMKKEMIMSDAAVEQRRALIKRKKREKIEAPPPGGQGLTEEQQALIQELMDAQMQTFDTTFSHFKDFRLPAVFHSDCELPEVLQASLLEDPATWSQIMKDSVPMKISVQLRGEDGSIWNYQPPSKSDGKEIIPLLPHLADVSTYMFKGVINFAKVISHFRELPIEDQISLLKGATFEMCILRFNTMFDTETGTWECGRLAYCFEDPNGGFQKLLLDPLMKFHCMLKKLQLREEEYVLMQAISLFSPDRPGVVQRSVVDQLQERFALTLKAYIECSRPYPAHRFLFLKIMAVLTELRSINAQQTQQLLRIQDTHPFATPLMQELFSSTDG
Chain of Cytochrome P450 1A2 (Homo sapiens) (P05177 whole entry, looked up): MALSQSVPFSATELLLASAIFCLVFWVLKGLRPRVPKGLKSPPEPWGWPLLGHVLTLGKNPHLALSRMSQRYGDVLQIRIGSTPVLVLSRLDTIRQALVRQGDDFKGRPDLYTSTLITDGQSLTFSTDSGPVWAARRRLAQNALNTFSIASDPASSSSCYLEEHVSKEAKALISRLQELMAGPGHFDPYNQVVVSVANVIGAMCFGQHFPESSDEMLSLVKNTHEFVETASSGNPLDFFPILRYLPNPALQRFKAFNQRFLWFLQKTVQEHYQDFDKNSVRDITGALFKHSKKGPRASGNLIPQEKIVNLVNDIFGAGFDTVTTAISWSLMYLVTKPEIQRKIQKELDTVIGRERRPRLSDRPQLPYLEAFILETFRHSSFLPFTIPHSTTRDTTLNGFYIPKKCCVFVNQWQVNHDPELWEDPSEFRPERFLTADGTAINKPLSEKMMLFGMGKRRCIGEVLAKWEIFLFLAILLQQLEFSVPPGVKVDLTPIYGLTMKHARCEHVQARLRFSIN

Consider `CCCCNC1CC(C)(C)NC(C)(C)C1`, for which the outcome in assay [1] and in assay [4] was inactive. Moreover, the Potency entry in assay [2], in assay [3], in assay [5], in assay [6], in assay [8] and in assay [9] was “inactive” each time. Moreover, the Potency entry in assay [10], in assay [11] and in assay [12] was “inactive” each time. In addition, in assay [7], the Potency is 28.3 µM (active).

With `CCOc1cc([N+](=O)[O-])c(OCC)cc1N1CCOCC1`, the call in assay [1] and in assay [4] was inactive. Besides, the Potency entry in assay [2], in [13], in [7], in assay [8], in assay [11] and in assay [12] was “inactive” each time. For the same molecule, the Potency in assay [6] is 30.6 µM (active); in [9], 7.96 µM (active); in assay [10] it was 1.78 µM (active).

With `CCN(C)C(=O)Oc1cccc([C@H](C)N(C)C)c1`, the result in [1] and in assay [4] was inactive. The Potency entry in assay [2], in [3], in [5], in [6], in assay [15] and in assay [8] was “inactive” throughout. The Potency entry in assay [10], in [11] and in [12] was “inactive” in each case. The max activation in assay [14] is 7.36%.

With `COc1cc2c(cc1OC)C(=O)CC2`, in [1], the molecule was classed as inactive. The Potency result in assay [2], in assay [13], in assay [3], in assay [6], in [7] and in [8] was “inactive” in each case. Moreover, the Potency entry in assay [11] and in assay [12] was “inactive” each time. Moreover, the Potency in assay [10] is 27.5 µM (active).

`COC(=O)CCCCCCCC(=O)OC`: the molecule was called inactive in assay [1]. For the same molecule, the Potency entry in [2], in assay [13], in assay [3], in [5], in assay [6] and in assay [8] was “inactive” throughout. The Potency result in assay [9], in [11] and in assay [12] was “inactive” each time.

For the molecule `c1ccc2c(c1)ccc1c3ccccc3ccc21`, the molecule was called inactive in assay [1] and in [4]. For the same molecule, the Potency result in assay [2], in assay [3], in assay [5], in assay [6], in assay [7] and in assay [8] was “inactive” each time. The Potency result in [9], in assay [11] and in [12] was “inactive” in each case. For the same molecule, in [10], the Potency was 0.725 µM (active).

With `CCCCOC(=O)c1ccccc1`, the outcome in [1] was inactive. In addition, the Potency entry in assay [2], in [13], in assay [3], in assay [5], in assay [6] and in assay [7] was “inactive” each time. Also, the Potency entry in [9], in [10], in assay [11] and in [12] was “inactive” each time.

For `CC(=O)N[C@@H](CCC(=O)O)C(=O)O`, the molecule was classed as inactive in assay [1] and in assay [4]. The Potency entry in assay [2], in [3], in [5], in assay [6], in assay [16] and in assay [15] was “inactive” in each case. The Potency entry in assay [7], in assay [9], in assay [10], in [11] and in assay [12] was “inactive” each time. The max activation in assay [14] was -1.49%.

On to `O=C(O)CCSSCCC(=O)O`, for which the molecule was called inactive in assay [1]. The Potency result in assay [2], in [13], in assay [3], in [5], in assay [6] and in assay [7] was “inactive” each time. In addition, the Potency entry in [8], in assay [9], in assay [11] and in assay [12] was “inactive” each time.

Take `CC(CN)CC(C)(C)CCN` (stereo not given): the outcome in assay [1] and in assay [4] was inactive. Also, the Potency result in assay [2], in assay [13], in assay [5], in assay [6] and in assay [11] was “inactive” throughout. Also, the Potency is 11.5 µM (active) in [7], 36.5 µM (active) in assay [8] and 5.16 µM (active) in assay [12].

For the molecule `CCOC(=O)CC(=O)c1ccccc1`, the result in assay [1] was inactive. In addition, the Potency entry in [2], in assay [13], in assay [3], in assay [5], in assay [11] and in assay [12] was “inactive” each time. For the same molecule, the Potency in assay [6] is 68.6 µM (active); in assay [8] it was 39.9 µM (active); in assay [9] it was 35.6 µM (active); in assay [10], 28.3 µM (active).

As to `CCCCCCCCCCl`, the molecule was classed as inactive in assay [1]. Moreover, the Potency result in assay [2], in assay [13], in assay [3], in [5], in [6] and in [9] was “inactive” each time. For the same molecule, the Potency entry in [11] and in [12] was “inactive” throughout. The Potency in assay [7] is 40.3 µM (active).

Take `CN(C)CCOCCO`: the outcome in assay [1] and in assay [4] was inactive. Moreover, the Potency entry in assay [2], in [3], in [5], in assay [6], in assay [7] and in [8] was “inactive” in each case. Besides, the Potency entry in [9], in assay [10], in assay [11] and in assay [12] was “inactive” each time.

Turning to `O=C1CC(c2ccc(Cl)cc2)CC(=O)N1`, the call in [1] was inactive. The Potency entry in assay [2], in assay [13], in assay [5], in assay [6], in assay [7] and in [8] was “inactive” in each case. Moreover, the Potency result in assay [9], in assay [11] and in [12] was “inactive” throughout. Further, in assay [10], the Potency was 27.5 µM (active).

With `O=C(O)c1ccc(Cl)cc1Cl`, the outcome in assay [1] and in assay [4] was inactive. For the same molecule, the Potency entry in [2], in [3], in assay [5], in assay [6], in [7] and in assay [8] was “inactive” each time. The Potency result in [9], in assay [10], in assay [11] and in assay [12] was “inactive” in each case.

For `C=CC(OCC)OCC`, the molecule was classed as inactive in assay [1] and in [4]. Further, the Potency result in [2], in assay [3], in assay [5], in assay [6], in [7] and in assay [8] was “inactive” throughout. Also, the Potency entry in [9], in assay [10], in assay [11] and in assay [12] was “inactive” each time.

For the molecule `Cc1ccc(S(=O)(=O)O)c(C)c1`, the molecule was classed as inactive in assay [1] and in assay [4]. Besides, the Potency result in assay [2], in [13], in assay [5], in [6], in assay [7] and in assay [8] was “inactive” throughout. The Potency result in assay [10], in [11] and in assay [12] was “inactive” throughout.

`Cc1c(I)c(=O)n(-c2ccccc2)n1C`: the result in assay [1] and in assay [4] was inactive. In addition, the Potency result in assay [2], in [3], in [5], in assay [6], in assay [15] and in [7] was “inactive” throughout. The Potency result in assay [8], in [10], in assay [11] and in [12] was “inactive” each time. Also, the max activation in assay [14] is -0.919%.

Source of the values: PubChem BioAssay (Tox21).
